# Measurements reported in the supplement of paper PMC6411743.
# ± gives the standard deviation of the averaged measurements. The full data set covers some 6,200 targets. This sample favours those with the largest changes.
# Key:
# Assay in all cases: NP40-soluble protein abundance relative to vehicle (solubility fold change) (ratio); higher = more soluble protein in presence of AMP-PNP
# UniProt Q58A45|Q58A45-3 = molecular target: T1, UniProt Q58A45|Q58A45-3
# T1 sequence (whole entry): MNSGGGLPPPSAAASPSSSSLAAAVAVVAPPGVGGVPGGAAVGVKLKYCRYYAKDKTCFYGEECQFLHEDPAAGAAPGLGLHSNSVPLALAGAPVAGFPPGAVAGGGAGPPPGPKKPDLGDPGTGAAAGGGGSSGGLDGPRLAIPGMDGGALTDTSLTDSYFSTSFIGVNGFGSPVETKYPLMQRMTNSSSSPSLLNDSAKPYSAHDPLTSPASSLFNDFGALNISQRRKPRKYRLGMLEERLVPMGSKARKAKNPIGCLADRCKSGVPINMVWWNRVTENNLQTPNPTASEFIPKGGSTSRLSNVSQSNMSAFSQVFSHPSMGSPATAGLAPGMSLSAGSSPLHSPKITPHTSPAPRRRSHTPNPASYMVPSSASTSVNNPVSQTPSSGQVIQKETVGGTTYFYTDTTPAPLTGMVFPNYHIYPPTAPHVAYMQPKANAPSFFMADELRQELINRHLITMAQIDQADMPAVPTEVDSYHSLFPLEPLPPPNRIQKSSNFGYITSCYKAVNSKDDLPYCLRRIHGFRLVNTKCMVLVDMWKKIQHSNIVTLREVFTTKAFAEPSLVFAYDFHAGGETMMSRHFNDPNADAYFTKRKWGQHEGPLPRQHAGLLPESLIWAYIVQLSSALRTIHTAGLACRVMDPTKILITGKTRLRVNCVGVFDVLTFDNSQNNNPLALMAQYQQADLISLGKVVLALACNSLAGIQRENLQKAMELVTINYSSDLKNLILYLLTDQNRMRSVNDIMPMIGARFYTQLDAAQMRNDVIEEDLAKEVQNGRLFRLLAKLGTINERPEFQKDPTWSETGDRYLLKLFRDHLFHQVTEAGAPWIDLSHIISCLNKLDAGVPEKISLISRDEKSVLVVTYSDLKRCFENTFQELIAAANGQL
# How it was run: (§1)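 Eight concentrations, 0.1 to 10 mM, were tested on Jurkat crude lysate for 10 min at room temperature and then 3 min at 37 °C, in three independent experiments. The lysate was solubilised with 0.8% NP40 and benzonase, ultracentrifuged, and the supernatant TMT-labelled for LC-MS/MS. Each value is the fold change against the detergent-processed vehicle in its own replicate, from vsn-normalised intensities.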
# UniProt Q5SGD2|Q5SGD2-3 = molecular target: T2, UniProt Q5SGD2|Q5SGD2-3
# T2 sequence (whole entry): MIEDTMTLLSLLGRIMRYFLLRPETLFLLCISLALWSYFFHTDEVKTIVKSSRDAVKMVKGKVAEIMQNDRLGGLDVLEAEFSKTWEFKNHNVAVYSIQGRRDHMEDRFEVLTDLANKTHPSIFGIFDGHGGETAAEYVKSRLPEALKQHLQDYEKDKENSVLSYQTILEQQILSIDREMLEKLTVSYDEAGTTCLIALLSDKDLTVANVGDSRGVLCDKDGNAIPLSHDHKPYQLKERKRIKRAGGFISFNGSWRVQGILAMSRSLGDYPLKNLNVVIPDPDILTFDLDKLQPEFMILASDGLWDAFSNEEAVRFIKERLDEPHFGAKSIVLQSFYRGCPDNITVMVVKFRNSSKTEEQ
# How it was run: as §1
# [1] = molecular target: T3, UniProt Q6PJT7-2|Q6PJT7-3|Q6PJT7-5|Q6PJT7-9|Q6PJT7
# T3 sequence (whole entry): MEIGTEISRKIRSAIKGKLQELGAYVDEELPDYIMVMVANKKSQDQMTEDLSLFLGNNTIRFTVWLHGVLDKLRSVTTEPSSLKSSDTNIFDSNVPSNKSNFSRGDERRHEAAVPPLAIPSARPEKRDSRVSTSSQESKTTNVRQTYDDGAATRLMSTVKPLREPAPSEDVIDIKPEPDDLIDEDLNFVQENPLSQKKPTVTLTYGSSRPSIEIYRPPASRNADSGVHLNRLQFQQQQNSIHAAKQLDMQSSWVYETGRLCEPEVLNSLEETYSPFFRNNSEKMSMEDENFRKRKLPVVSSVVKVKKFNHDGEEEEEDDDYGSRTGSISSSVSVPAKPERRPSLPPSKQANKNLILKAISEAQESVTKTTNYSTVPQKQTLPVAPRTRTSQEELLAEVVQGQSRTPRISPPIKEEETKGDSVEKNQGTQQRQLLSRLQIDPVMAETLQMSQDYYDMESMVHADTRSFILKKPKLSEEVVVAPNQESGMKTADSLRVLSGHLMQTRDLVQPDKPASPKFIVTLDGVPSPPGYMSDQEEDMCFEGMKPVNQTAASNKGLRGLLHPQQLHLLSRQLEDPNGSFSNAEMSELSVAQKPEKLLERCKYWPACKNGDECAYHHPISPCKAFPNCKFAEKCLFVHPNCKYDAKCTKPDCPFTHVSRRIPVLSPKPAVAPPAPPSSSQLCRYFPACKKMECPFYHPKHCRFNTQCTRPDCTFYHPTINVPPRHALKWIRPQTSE
# How it was run: as §1
# UniProt Q8N0Z3 = molecular target: T4, UniProt Q8N0Z3
# T4 sequence (whole entry): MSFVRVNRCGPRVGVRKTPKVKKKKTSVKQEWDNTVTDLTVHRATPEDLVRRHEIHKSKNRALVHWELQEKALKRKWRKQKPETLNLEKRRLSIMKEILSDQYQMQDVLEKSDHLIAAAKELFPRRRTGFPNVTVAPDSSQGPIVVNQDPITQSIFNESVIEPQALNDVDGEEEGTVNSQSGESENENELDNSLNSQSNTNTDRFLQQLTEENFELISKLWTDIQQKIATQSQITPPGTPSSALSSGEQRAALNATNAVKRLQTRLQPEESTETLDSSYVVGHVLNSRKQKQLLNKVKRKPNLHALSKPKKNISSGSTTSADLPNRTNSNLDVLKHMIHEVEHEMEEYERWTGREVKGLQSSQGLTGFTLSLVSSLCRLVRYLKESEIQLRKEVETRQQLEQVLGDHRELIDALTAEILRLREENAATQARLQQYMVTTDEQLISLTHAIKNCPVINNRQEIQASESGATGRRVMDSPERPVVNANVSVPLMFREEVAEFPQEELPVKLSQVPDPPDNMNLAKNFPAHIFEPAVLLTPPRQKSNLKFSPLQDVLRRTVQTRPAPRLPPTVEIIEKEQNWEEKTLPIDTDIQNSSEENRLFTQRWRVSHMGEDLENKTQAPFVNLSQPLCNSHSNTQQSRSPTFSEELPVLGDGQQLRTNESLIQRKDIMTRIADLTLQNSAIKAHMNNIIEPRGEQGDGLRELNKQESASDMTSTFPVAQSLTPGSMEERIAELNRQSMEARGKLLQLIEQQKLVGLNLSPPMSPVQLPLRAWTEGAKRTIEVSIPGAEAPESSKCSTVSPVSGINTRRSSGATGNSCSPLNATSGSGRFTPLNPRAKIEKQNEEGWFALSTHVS
# How it was run: as §1
# [2] = molecular target: T5, UniProt Q92581-2|Q92581-3|Q92581
# T5 sequence (whole entry): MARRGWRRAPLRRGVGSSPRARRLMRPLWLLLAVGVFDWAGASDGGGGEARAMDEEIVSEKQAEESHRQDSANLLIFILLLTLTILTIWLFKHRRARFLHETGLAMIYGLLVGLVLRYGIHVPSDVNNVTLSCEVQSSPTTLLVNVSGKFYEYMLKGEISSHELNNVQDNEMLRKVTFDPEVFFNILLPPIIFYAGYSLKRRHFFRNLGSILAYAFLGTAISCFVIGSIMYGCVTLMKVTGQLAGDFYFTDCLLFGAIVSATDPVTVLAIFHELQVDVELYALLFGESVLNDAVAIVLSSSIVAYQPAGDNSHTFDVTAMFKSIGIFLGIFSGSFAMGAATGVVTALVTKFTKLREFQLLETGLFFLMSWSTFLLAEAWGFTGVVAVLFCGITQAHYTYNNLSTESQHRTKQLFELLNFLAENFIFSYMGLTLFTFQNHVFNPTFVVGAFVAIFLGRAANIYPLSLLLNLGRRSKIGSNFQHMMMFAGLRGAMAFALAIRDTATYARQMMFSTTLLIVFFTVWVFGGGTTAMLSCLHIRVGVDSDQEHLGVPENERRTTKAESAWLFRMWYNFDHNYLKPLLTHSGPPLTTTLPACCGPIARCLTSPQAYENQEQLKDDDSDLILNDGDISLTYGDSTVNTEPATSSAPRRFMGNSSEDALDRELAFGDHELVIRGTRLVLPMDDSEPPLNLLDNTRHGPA
# How it was run: as §1
compound,measurement,setting,value
Nc1ncnc2c1ncn2[C@@H]1O[C@H](COP(=O)(O)OP(=O)(O)NP(=O)(O)O)[C@@H](O)[C@H]1O [adenylyl imidodiphosphate],NP40-soluble protein abundance,UniProt Q58A45|Q58A45-3; concentration: 1mM,1.032 ± 0.0089
same,NP40-soluble protein abundance,UniProt Q58A45|Q58A45-3; concentration: 2mM,1.02 ± 0.024
same,NP40-soluble protein abundance,UniProt Q58A45|Q58A45-3; concentration: 4mM,1.02 ± 0.03
same,NP40-soluble protein abundance,UniProt Q58A45|Q58A45-3; concentration: 6mM,0.999 ± 0.026
same,NP40-soluble protein abundance,UniProt Q58A45|Q58A45-3; concentration: 8mM,1.03 ± 0.022
same,NP40-soluble protein abundance,UniProt Q58A45|Q58A45-3; concentration: 10mM,1.01 ± 0.022
same,NP40-soluble protein abundance,UniProt Q5SGD2|Q5SGD2-3; concentration: 1mM,1.02 ± 0.029
same,NP40-soluble protein abundance,UniProt Q5SGD2|Q5SGD2-3; concentration: 2mM,1.03 ± 0.049
same,NP40-soluble protein abundance,UniProt Q5SGD2|Q5SGD2-3; concentration: 4mM,1 ± 0.019
same,NP40-soluble protein abundance,UniProt Q5SGD2|Q5SGD2-3; concentration: 6mM,1 ± 0.016
same,NP40-soluble protein abundance,UniProt Q5SGD2|Q5SGD2-3; concentration: 8mM,1.02 ± 0.06
same,NP40-soluble protein abundance,UniProt Q5SGD2|Q5SGD2-3; concentration: 10mM,1.006 ± 0.0075
same,NP40-soluble protein abundance,[1]; concentration: 1mM,1.04 ± 0.018
same,NP40-soluble protein abundance,[1]; concentration: 2mM,1.17 ± 0.082
same,NP40-soluble protein abundance,[1]; concentration: 4mM,1.2 ± 0.061
same,NP40-soluble protein abundance,[1]; concentration: 6mM,1.28 ± 0.14
same,NP40-soluble protein abundance,[1]; concentration: 8mM,1.29 ± 0.15
same,NP40-soluble protein abundance,[1]; concentration: 10mM,1.33 ± 0.13
same,NP40-soluble protein abundance,UniProt Q8N0Z3; concentration: 1mM,0.943 ± 0.051
same,NP40-soluble protein abundance,UniProt Q8N0Z3; concentration: 2mM,0.976 ± 0.024
same,NP40-soluble protein abundance,UniProt Q8N0Z3; concentration: 4mM,0.959 ± 0.03
same,NP40-soluble protein abundance,UniProt Q8N0Z3; concentration: 6mM,0.955 ± 0.027
same,NP40-soluble protein abundance,UniProt Q8N0Z3; concentration: 8mM,0.957 ± 0.026
same,NP40-soluble protein abundance,UniProt Q8N0Z3; concentration: 10mM,0.964 ± 0.02
same,NP40-soluble protein abundance,[2]; concentration: 1mM,0.999 ± 0.012
same,NP40-soluble protein abundance,[2]; concentration: 2mM,0.9876 ± 0.0034
same,NP40-soluble protein abundance,[2]; concentration: 4mM,0.957 ± 0.028
same,NP40-soluble protein abundance,[2]; concentration: 6mM,0.9812 ± 0.0025
same,NP40-soluble protein abundance,[2]; concentration: 8mM,0.979 ± 0.025
same,NP40-soluble protein abundance,[2]; concentration: 10mM,0.96 ± 0.026
